Rows were chosen to be rich in hits. Some 5.7% of all compounds tested hit in one or more screens of this group.
hcDAF-12 act – activators of H. contortus DAF-12 nuclear receptor; HEK293 hcDAF-12 lit1-tk-luc reporter, luminescence; 0% DMSO, 100% Δ7-dafachronic acid; activation, % at 6.8 µM; 370,000 tested, 1.4% active;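 active = activation above the mean of all tested compounds plus 3 SD, cut at about 5.5% in these data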;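 also: 100% = response to 3 µM Δ7-dafachronic acid high control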
DAX1 inh-1 – inhibits human nuclear receptor DAX1 | HEK293 Gal4-DAX1 luciferase reporter, luminescence | 340,000 tested, 0.99% active | inhibition, % at 6.75 µM | AID 504766;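 active = inhibition above the mean over all tested compounds plus 3 SD, cut at about 4.2% in these data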;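 also: 0% = DAX1-transfected cells with DMSO and 100% = empty-vector control cells with DMSO; inhibition shows as a rise in luminescence from relieved DAX1 repression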
AHR activator – activates the human aryl hydrocarbon receptor. AHR-responsive luciferase reporter cells, luminescence. activation, % at 5 µM. 320,000 tested, 2.5% active. AID 2796; in the data active = activation above about 47%;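 also: 0% = vehicle wells and 100% = reference agonist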
Target sequence (P35869 whole entry, looked up): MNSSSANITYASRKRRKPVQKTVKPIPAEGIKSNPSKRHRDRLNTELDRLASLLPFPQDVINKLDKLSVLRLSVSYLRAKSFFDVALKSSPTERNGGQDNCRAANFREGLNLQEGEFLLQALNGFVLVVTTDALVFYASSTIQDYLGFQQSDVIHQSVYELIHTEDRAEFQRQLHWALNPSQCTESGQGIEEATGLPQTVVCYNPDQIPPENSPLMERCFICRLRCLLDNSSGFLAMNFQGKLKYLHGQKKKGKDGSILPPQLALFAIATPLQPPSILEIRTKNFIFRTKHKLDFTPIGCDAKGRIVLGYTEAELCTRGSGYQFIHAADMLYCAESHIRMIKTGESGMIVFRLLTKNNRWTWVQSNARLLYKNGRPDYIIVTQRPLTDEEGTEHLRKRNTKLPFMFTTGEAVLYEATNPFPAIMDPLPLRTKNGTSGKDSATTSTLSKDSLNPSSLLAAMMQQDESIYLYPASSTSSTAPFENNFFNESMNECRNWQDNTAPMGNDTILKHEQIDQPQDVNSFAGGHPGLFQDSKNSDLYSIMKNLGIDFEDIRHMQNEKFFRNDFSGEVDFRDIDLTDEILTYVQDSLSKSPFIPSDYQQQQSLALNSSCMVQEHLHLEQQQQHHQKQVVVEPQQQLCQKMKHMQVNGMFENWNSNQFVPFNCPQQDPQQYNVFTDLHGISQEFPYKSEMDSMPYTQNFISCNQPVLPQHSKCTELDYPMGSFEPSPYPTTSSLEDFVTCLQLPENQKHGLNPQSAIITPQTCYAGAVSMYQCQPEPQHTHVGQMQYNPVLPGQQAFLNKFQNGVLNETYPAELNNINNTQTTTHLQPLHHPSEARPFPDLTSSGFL
hgDAF-12 ag – agonists of H. glycines DAF-12 nuclear receptor. HEK293 GAL4-hgDAF12 UAS-luciferase reporter, agonist luminescence; normalized to butyrate control. activation, % at 6.8 µM. 370,000 tested, 1.8% active;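 active = activation above a cutoff set at the mean of all screened compounds plus 3 SD, cut at about 10% in these data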;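 also: 0% = DMSO wells and 100% = sodium butyrate wells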
DAX1 inh-2 – inhibitors of DAX1 repression of SF-1 activated StAR promoter; HEK293T StAR-luciferase reporter, SF-1/DAX-1 repression relief; inhibition, % at 6.8 µM; 370,000 tested, 1.1% active;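 active = inhibition above the mean over all tested compounds plus 3 SD, cut at about 3.6% in these data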;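 also: 0% = DAX-1 cells with DMSO and 100% = cells lacking DAX-1 with DMSO; higher inhibition means more luminescence from relief of DAX-1 repression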
ssDAF12 agonist – S. stercoralis DAF-12 activation, primary screen. HEK293 ssDAF-12/GRIP1 lit1-tk-luc reporter, luminescence; % of 3 µM dafachronic acid response. activation, % at 6.8 µM. 370,000 tested, 1% active;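 active = activation above the mean over all tested compounds plus 3 SD, cut at about 0.9% in these data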;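 also: 0% = DMSO-only wells and 100% = 3 µM delta7-dafachronic acid wells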
Numbers without * were called inactive; / = not tested or not shown.

SMILES	hcDAF-12 act	DAX1 inh-1	AHR activator	hgDAF-12 ag	DAX1 inh-2	ssDAF12 agonist
NC(=O)CN(c1ccc([N+](=O)[O-])cc1)S(=O)(=O)c1ccccc1	-1	4.4*	-4	5	-1	-1
C[C@@H](c1ccccc1)N1C[C@@H](COCc2ccccc2)Oc2cc(N3CC[C@H](O)C3)ccc2S1(=O)=O	-2	/	/	-2	-1	-1
O=C1c2ccccc2CN1c1ccccc1	2	-1	-6	6	1	-1
CN1CCC(Oc2ccc(Sc3ccccc3)cc2)CC1	6	0	3	11*	1	-1
Cc1ccccc1Cn1nnc(-c2cccc(C(=O)O)c2)n1	4	-2	4	12*	3	-1
CCC(=O)N1C(C(=O)O)CSC1c1ccc(OC)cc1 (stereo unspecified)	-1	3	0	-1	0	-1
COc1ccc(CCNC(=O)COc2cc(O)c3c(c2)OC(C)(C)CC3=O)cc1OC	-3	0	-1	-3	0	-1
Brc1ccc(N=NNc2ccccc2)cc1	2	0	58*	6	2	0
CCOCC(=O)Nc1nc2ccccc2s1	3	1	11	10	1	0
N#C/C(=C\c1cccc2ccccc12)c1nn(-c2ccccc2)c(N)c1C#N	/	/	56*	/	/	/
Cc1n[nH]c(=S)n1/N=C/c1ccccc1OCc1ccc(Cl)cc1Cl	0	-1	49*	0	-1	-1
O=C(CCc1ccccc1)Nc1cc2c(cc1Cl)OCCO2	2	1	3	10	3.9*	1.2*
O=c1c2cc(Br)ccc2nc(-c2ccc(Cl)cc2)n1O	-1	0	50*	1	0	0
CN1CCC(N2CCN(C3CN(C4CCCCC4)S(=O)(=O)C3)CC2)CC1 (stereo unspecified)	0	/	/	1	-1	-1
CCCONC(=O)Nc1ccccc1[N+](=O)[O-]	-3	0	53*	2	0	-1
COc1cccc(/C=N/NC(N)=S)c1OCc1ccccc1Cl	-2	0	50*	-2	-1	-1
FC(F)(F)c1cccc(-c2nc(-c3ccncc3)no2)c1	0	3	/	6	1	-1
CC(C)SCC(=O)Nc1ncc2c(n1)-c1ccccc1CC2	-2	1	5	1	0	-1
CC(=O)c1ccc(NC(=S)NNC(=O)NC2CCCCC2)cc1	3	0	11	5	2	-1
N#CCSc1ccccc1NC(=O)COC(=O)CCN1C(=O)C2CC=CCC2C1=O (stereo unspecified)	1	0	6	1	2	-1
CCN1CCC2(CC1)C(C#N)=C(N)Oc1c2sc2nc(C)cc(C)c12	0	0	63*	2	0	-1
CCOC(=O)c1nn(-c2ccc(C)c(C)c2)cc1O	5	2	0	13*	3	-1
COC(=O)[C@H](Cc1c[nH]c2ccccc12)NC(=O)NCc1ccccc1	0	-1	3	-1	0	-1
Cc1ccc2nc(SCCCCOc3ccccc3)[nH]c2c1	/	0	13	/	/	/
CC(=O)C1=C(C)NC(SCC(=O)c2cc(Cl)ccc2Cl)=C(C#N)C1c1ccco1 (stereo unspecified)	1	0	83*	-2	-1	-1
CC(C)c1ccc2oc(-c3cc(N)ccc3O)nc2c1	0	-1	70*	-8	-1	-2
COc1cccc(/C=C(/C#N)c2nc3ccccc3[nH]2)c1OC(C)C(=O)O (stereo unspecified)	4	7.0*	19	5	1	1.0*
CCc1nccn1S(=O)(=O)c1cc(OC)ccc1OC	2	-2	11	0	0	-1
COc1cccc(/C=C/C(=O)c2ccc3c(c2)OCCO3)c1OC	0	0	7	10*	0	-1
